Results published in PubChem BioAssay (EPA / NIEHS).
Values joined by “and” are separate entries in the source; they are usually repeats but may differ in a detail not shown here. Equal values may be shown once. Results filed as inconclusive are left out. More than one record can exist for a structure, and the calls need not agree. Active and inactive are the calls of the source. The calls were made as follows, unless noted: active = hit-call score of the fitted dose curve at least 0.9, where 1 is the maximum; inconclusive = response in the unintended direction; inactive = score below 0.9.

Columns and labels:
[1] = ATG_TAL_CIS: Attagene CIS-FACTORIAL HepG2 Assay for human TAL Basal Promoter (AID 2282966; active = hit-call score of the fitted dose curve at least 0.9, where 1 is the maximum; inactive = score below 0.9;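 also: background control endpoint measuring basal TAL promoter reporter mRNA not a specific factor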); conditions: HepG2 Attagene cis-factorial TAL promoter reporter; actives raise or lower the signal
In short: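 Fluorescence of labelled reporter cDNA fragments, resolved by capillary electrophoresis, gave the readout. Human HepG2 liver cells carried transiently transfected cis-element reporter units and were treated for 24 hours; activity was fitted bidirectionally against DMSO.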

[2] = ATG_TGFb_CIS: Attagene CIS-FACTORIAL HepG2 Assay for human Transforming Growth Factor (TGF) (AID 2282967; active = hit-call score of the fitted dose curve at least 0.9, where 1 is the maximum; inactive = score below 0.9); conditions: HepG2 Attagene CIS TGFb reporter, mRNA transcription; actives raise or lower the signal
In short: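 Transient MRTU transfection of HepG2 (FuGene 6). Dose 24 h. TriZol RNA, oligo(dT) RT, PCR, 6-FAM primer extension, HpaI cut, CE. Bidirectional fit, DMSO = baseline.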

[3] = ATG_VDRE_CIS: Attagene CIS-FACTORIAL HepG2 Assay for human Vitamin D Receptor Element (VDRE) (AID 2282968; active = hit-call score of the fitted dose curve at least 0.9, where 1 is the maximum; inactive = score below 0.9); conditions: HepG2 VDRE cis-reporter transcription, actives raise or lower the signal
In short: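 HepG2 cells transiently transfected with cis-element reporter units, dosed 24 h; reporter mRNA measured by RT-PCR, 6-FAM labeling, HpaI digestion and capillary electrophoresis. Activity fitted bidirectionally against DMSO baseline.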

[4] = biological target: Nuclear receptor subfamily 1 group I member 3 (Homo sapiens) (UniProt Q14994); experiment: ATG_CAR_TRANS: Attagene TRANS-FACTORIAL HepG2 Assay for human Constitutive Androstane Receptor (CAR) (AID 2282969); conditions: HepG2 Attagene TRANS-FACTORIAL CAR reporter;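 also: activators raise reporter mRNA above DMSO so AC50 marks induction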
In short: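 HepG2 cells transiently transfected with multiplexed GAL4-UAS reporter units expressing chimeric NR-Gal4 proteins; compound exposure 24 h. Reporter mRNA measured by RT-PCR, 6-FAM labelling, HpaI digestion and capillary electrophoresis; gain-of-signal fitted against DMSO baseline.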

[5] = biological target: Androgen receptor (Homo sapiens) (UniProt P10275); experiment: ATG_AR_TRANS: Attagene TRANS-FACTORIAL HepG2 Assay for human Androgen Receptor (AR) (AID 2282973); conditions: HepG2 Attagene TRANS-FACTORIAL AR reporter transcription
In short: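 Steps: transfect HepG2 with multiple GAL4-UAS reporter transcription units (TRANS format, exogenous NR-Gal4 protein); dose 24 h; isolate RNA, reverse-transcribe, PCR-amplify, FAM-label, HpaI-digest; resolve by capillary electrophoresis. Positive direction vs DMSO.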

[6] = ATG_M_19_TRANS: Attagene TRANS-FACTORIAL HepG2 Assay for M19 Transcription Factor (Internal Marker) (AID 2282974); conditions: HepG2 Attagene TRANS-FACTORIAL M19 internal marker reporter
In short: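 Using RT-PCR and capillary electrophoresis, reporter mRNA from transiently transfected human HepG2 cells was quantified following 24 h exposure; activity was fitted in the positive direction against DMSO.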

[7] = biological target: Oxysterols receptor LXR-beta (Homo sapiens) (UniProt P55055); experiment: ATG_LXRb_TRANS: Attagene TRANS-FACTORIAL HepG2 Assay for human Liver X Receptor beta (LXRb) (AID 2282981); conditions: HepG2 Attagene TRANS GAL4-LXRb reporter, mRNA
In short: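 HepG2 cells transiently transfected with multiple reporter transcription units carrying chimeric NR-Gal4 proteins acting on GAL4-UAS reporters; compound exposure 24 h. Reporter mRNA quantified by RT-PCR, 6-FAM labelling, HpaI digestion and capillary electrophoresis; gain of signal versus DMSO.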

[8] = biological target: Hepatocyte nuclear factor 4-alpha (Homo sapiens) (UniProt P41235); experiment: ATG_HNF4a_TRANS: Attagene TRANS-FACTORIAL HepG2 Assay for human Hepatocyte Nuclear Factor 4 alpha (HNF4a) (AID 2282982); conditions: HepG2 HNF4a transactivation reporter, mRNA readout
In short: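 HepG2 cells transiently transfected with multiplexed GAL4-UAS reporter units responsive to chimeric NR-GAL4 proteins; compound exposure 24 h. Reporter mRNA quantified by RT-PCR, 6-FAM labelling, HpaI digestion and capillary electrophoresis; gain of signal versus DMSO baseline.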

[9] = ATG_M_06_TRANS: Attagene TRANS-FACTORIAL HepG2 Assay for M06 Transcription Factor (Internal Marker) (AID 2282983); conditions: HepG2 Attagene TRANS M06 internal marker reporter;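 also: reporter transcript level by RT-PCR then capillary electrophoresis fluorescence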
In short: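 Transfect HepG2 with MRTUs → dose compounds 24 h → isolate RNA, oligo(dT) RT → PCR with reporter primers → 6-FAM primer extension → HpaI digest → CE fragment analysis. Positive direction vs DMSO.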

[10] = ATG_M_32_TRANS: Attagene TRANS-FACTORIAL HepG2 Assay for M32 Transcription Factor (Internal Marker) (AID 2282984); conditions: HepG2 Attagene TRANS M32 internal marker reporter;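 also: transcript level of a background control reporter unit measured by RT-PCR and capillary electrophoresis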
In short: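 HepG2 cells transiently transfected with multiple GAL4-UAS reporter transcription units, dosed for 24 hours; reporter mRNA quantified by RT-PCR, 6-FAM primer extension, HpaI digestion and capillary electrophoresis. Gain-of-signal fitted versus DMSO baseline; internal background-control marker.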

[11] = biological target: Transcriptional activator Myb (Homo sapiens) (UniProt P10242); experiment: ATG_Myb_CIS: Attagene CIS-FACTORIAL HepG2 Assay for human Myeloblastosis (Myb) Proto-Oncogene Transcription Factor (AID 2282986; active = hit-call score of the fitted dose curve at least 0.9, where 1 is the maximum; inactive = score below 0.9); conditions: HepG2 Attagene CIS-FACTORIAL Myb reporter transcription; actives raise or lower the signal
In short: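 In this HepG2 transient-transfection format, cis-regulated reporter mRNA is quantified 24 h post-dosing by RT-PCR with capillary electrophoresis, fitted bidirectionally to DMSO baseline.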

[12] = biological target: Estrogen receptor (Homo sapiens) (UniProt P03372); experiment: ATG_ERa_TRANS: Attagene TRANS-FACTORIAL HepG2 Assay for human Estrogen Receptor alpha (ERa) (AID 2282970); conditions: HepG2 Attagene TRANS ERa GAL4 reporter, mRNA
In short: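 Human liver HepG2, transient transfection of multiple GAL4-UAS reporter units; TRANS format (exogenous NR-Gal4 chimera). 24 h dosing. Readout: reporter mRNA, RT-PCR, 6-FAM primer extension, HpaI digest, capillary electrophoresis. Positive direction vs DMSO.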

[13] = biological target: X-box-binding protein 1 (Homo sapiens) (UniProt P17861); experiment: ATG_Xbp1_CIS: Attagene CIS-FACTORIAL HepG2 Assay for human X-box Binding Protein 1 (XBP1) (AID 2282972; active = hit-call score of the fitted dose curve at least 0.9, where 1 is the maximum; inactive = score below 0.9); conditions: HepG2 XBP1 cis-element reporter, Attagene multiplex; actives raise or lower the signal
In short: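 Fluorescence-labelled cDNA fragments from reporter transcripts, separated by capillary electrophoresis, give the signal. Source: HepG2 cells transfected with promoter-driven reporter units, harvested 24 h post-dose. DMSO served as reference for bidirectional curve fitting.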

[14] = biological target: Estrogen-related receptor gamma (Homo sapiens) (UniProt P62508); experiment: ATG_ERRg_TRANS: Attagene TRANS-FACTORIAL HepG2 Assay for human Estrogen-Related Receptor gamma (ERRg) (AID 2282977); conditions: HepG2 Attagene TRANS reporter, ERRg transactivation;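 also: hits increase reporter signal over DMSO so potencies reflect activators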
In short: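 Transient HepG2 transfectants, 24 h compound exposure, GAL4-UAS reporter mRNA by RT-PCR/6-FAM labelling/capillary electrophoresis; positive direction vs DMSO.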

[15] = biological target: Glucocorticoid receptor (Homo sapiens) (UniProt P04150); experiment: ATG_GR_TRANS: Attagene TRANS-FACTORIAL HepG2 Assay for human Glucocorticoid Receptor (GR) (AID 2282978); conditions: HepG2 Attagene TRANS GR reporter, mRNA transcription;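 also: activators score as hits since higher reporter transcript over DMSO is fitted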
In short: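 Exogenous NR-GAL4 fusion activity was assessed through induced GAL4-UAS reporter transcripts in transfected human HepG2 cells, quantified after 24 h by RT-PCR and fluorescent capillary electrophoresis with DMSO as baseline.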

[16] = biological target: Bile acid receptor (Homo sapiens) (UniProt Q96RI1); experiment: ATG_FXR_TRANS: Attagene TRANS-FACTORIAL HepG2 Assay for Farnesoid X Receptor (FXR) (AID 2282979); conditions: HepG2 Attagene TRANS FXR-GAL4 reporter transcription;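 also: hits raise reporter mRNA above DMSO so AC50 marks FXR activation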
In short: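 Transient transfection of HepG2 with multiplexed GAL4-UAS reporter units; exogenous FXR-GAL4 chimera. Dose 24 h → TriZol RNA → oligo(dT) RT → PCR, 6-FAM primer extension, HpaI cut → CE. Gain vs DMSO.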

[17] = biological target: Nuclear receptor subfamily 4 group A member 2 (Homo sapiens) (UniProt P43354); experiment: ATG_NURR1_TRANS: Attagene TRANS-FACTORIAL HepG2 Assay for human Nuclear Receptor Related Protein 1 (NURR1) (AID 2282985); conditions: HepG2 Attagene TRANS reporter, mRNA readout
In short: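 HepG2 cells transiently transfected with GAL4-UAS reporter units and chimeric NR-Gal4 constructs; chemical exposure 24 h. Reporter mRNA quantified by RT-PCR, fluorescent labelling and capillary electrophoresis; gain of signal fitted relative to DMSO baseline.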

[18] = biological target: Steroid hormone receptor ERR1 (Homo sapiens) (UniProt P11474); experiment: ATG_ERRa_TRANS: Attagene TRANS-FACTORIAL HepG2 Assay for human Estrogen-Related Receptor alpha (ERRa) (AID 2282971); conditions: HepG2 Attagene TRANS reporter, ERRa transactivation
In short: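 Reporter transcript induction was quantified by RT-PCR and capillary electrophoresis of FAM-labelled, HpaI-cut products after 24 h treatment of HepG2 cells carrying transiently transfected GAL4-UAS reporter units and an exogenous ERRa-Gal4 fusion; activity scored as increase over DMSO.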

[19] = ATG_GAL4_TRANS: Attagene TRANS-FACTORIAL HepG2 Assay for GAL4 (Internal Marker) (AID 2282976); conditions: HepG2 Attagene TRANS GAL4 internal marker reporter
In short: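 First, HepG2 cells were transfected with reporter units under GAL4-UAS control. Next, they were treated with chemical for 24 h. Finally, RNA was reverse-transcribed, PCR-amplified, FAM-labelled and resolved by capillary electrophoresis, with induction scored against DMSO.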

Measured: AC50

Chain of Glucocorticoid receptor (Homo sapiens) (P04150 whole entry, looked up, the tested form may be a part): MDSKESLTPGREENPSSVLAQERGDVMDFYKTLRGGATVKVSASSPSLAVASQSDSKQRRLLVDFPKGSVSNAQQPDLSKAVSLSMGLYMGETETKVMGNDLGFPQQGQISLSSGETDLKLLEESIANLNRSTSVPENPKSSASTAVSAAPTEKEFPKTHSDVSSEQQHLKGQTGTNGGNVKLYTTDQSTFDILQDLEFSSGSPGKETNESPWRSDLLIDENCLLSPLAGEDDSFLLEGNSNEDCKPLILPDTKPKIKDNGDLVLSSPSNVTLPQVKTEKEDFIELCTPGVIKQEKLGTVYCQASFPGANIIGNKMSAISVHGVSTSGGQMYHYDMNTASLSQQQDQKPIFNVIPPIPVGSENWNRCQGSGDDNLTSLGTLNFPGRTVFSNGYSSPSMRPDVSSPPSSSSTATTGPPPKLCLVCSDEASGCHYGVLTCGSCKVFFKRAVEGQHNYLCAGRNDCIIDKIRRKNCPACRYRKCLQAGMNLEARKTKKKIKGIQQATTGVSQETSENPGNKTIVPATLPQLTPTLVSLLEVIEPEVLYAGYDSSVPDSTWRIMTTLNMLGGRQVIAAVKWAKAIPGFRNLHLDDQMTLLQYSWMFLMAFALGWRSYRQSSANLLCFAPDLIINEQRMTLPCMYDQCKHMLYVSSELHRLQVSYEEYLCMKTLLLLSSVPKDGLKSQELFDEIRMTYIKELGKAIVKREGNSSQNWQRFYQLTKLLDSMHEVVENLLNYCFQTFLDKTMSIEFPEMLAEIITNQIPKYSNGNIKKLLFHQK
Chain of Bile acid receptor (Homo sapiens) (Q96RI1 whole entry, looked up, the tested form may be a part): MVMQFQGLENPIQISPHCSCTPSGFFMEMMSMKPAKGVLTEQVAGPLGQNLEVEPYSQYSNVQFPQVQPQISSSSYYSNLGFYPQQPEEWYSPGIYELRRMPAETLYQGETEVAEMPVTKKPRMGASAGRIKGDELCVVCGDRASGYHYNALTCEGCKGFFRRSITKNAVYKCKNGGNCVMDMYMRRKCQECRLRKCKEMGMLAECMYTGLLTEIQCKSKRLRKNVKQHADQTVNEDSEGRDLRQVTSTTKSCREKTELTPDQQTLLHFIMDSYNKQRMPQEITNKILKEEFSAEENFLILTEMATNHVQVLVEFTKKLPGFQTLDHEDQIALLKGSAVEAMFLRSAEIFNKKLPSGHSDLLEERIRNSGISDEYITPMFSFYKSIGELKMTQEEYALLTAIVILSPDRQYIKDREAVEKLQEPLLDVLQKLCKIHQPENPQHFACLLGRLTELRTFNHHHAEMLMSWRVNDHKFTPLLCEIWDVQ
Chain of Nuclear receptor subfamily 4 group A member 2 (Homo sapiens) (P43354 whole entry, looked up, the tested form may be a part): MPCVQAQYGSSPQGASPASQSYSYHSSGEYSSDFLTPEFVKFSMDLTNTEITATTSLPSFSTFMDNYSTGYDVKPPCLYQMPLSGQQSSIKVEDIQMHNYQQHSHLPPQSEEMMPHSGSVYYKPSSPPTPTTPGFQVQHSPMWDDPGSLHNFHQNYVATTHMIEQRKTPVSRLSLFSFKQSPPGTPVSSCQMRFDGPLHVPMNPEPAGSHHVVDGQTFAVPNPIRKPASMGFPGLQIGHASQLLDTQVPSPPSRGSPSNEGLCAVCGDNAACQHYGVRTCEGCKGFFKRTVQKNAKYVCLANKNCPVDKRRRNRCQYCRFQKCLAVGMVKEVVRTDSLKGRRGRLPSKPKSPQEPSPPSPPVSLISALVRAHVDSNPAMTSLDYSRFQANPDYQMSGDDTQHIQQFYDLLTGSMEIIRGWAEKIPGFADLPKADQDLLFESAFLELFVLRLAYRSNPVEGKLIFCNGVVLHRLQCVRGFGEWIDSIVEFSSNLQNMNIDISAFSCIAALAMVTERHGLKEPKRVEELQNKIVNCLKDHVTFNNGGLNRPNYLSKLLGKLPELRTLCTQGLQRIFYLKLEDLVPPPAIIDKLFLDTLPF
Chain of Transcriptional activator Myb (Homo sapiens) (P10242 whole entry, looked up): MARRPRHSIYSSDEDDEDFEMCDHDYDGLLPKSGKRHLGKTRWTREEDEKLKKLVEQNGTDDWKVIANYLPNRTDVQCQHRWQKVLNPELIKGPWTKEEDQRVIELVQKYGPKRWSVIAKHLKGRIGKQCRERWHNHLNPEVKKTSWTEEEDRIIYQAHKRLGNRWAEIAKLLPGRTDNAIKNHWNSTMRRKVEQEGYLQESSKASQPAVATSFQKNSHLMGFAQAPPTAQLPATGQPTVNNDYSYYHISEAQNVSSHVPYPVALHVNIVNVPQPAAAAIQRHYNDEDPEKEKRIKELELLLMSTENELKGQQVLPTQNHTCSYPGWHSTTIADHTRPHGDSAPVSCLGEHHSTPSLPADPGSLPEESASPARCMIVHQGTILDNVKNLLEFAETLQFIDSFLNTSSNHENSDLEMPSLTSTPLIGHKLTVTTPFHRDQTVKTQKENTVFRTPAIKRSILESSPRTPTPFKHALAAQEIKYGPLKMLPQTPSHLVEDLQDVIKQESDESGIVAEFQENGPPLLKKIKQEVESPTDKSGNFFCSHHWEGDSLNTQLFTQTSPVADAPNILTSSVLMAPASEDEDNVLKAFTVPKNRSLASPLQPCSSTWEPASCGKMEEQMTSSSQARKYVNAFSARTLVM
Chain of X-box-binding protein 1 (Homo sapiens) (P17861 whole entry, looked up, the tested form may be a part): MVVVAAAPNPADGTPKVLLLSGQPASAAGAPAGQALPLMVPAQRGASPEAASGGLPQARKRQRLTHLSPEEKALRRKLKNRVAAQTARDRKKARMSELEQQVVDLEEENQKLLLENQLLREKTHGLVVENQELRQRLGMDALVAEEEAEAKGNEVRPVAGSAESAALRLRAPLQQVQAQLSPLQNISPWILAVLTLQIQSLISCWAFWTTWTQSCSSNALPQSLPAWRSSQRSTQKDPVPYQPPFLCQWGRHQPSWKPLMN
Chain of Oxysterols receptor LXR-beta (Homo sapiens) (P55055 whole entry, looked up, the tested form may be a part): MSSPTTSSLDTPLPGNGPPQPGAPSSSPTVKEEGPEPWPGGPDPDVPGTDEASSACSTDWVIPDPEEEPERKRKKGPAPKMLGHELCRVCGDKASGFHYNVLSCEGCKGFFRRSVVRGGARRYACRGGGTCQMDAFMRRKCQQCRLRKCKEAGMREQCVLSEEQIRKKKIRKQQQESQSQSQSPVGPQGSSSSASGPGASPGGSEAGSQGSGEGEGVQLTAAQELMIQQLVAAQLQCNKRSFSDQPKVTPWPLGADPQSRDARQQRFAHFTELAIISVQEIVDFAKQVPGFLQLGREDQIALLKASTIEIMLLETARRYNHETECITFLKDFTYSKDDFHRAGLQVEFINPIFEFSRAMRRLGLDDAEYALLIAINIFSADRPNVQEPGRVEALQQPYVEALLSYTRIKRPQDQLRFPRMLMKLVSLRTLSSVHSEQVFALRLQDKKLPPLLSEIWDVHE
Chain of Estrogen receptor (Homo sapiens) (P03372 whole entry, looked up, the tested form may be a part): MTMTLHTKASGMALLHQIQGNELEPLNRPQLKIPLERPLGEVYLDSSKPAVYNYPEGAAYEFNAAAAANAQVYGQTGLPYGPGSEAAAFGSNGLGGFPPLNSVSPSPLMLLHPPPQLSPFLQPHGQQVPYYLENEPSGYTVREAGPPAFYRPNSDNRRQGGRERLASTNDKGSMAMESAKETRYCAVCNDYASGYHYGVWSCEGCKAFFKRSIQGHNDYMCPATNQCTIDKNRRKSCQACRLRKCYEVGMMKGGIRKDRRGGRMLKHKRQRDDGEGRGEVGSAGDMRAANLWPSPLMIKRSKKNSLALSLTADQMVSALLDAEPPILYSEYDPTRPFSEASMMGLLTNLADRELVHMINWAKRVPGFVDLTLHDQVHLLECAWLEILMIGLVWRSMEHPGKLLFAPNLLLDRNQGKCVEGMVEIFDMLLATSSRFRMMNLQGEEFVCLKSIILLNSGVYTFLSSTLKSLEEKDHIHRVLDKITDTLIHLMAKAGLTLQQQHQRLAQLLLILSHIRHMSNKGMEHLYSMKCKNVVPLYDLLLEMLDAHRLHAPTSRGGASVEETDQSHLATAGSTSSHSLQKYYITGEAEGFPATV
Chain of Nuclear receptor subfamily 1 group I member 3 (Homo sapiens) (Q14994 whole entry, looked up, the tested form may be a part): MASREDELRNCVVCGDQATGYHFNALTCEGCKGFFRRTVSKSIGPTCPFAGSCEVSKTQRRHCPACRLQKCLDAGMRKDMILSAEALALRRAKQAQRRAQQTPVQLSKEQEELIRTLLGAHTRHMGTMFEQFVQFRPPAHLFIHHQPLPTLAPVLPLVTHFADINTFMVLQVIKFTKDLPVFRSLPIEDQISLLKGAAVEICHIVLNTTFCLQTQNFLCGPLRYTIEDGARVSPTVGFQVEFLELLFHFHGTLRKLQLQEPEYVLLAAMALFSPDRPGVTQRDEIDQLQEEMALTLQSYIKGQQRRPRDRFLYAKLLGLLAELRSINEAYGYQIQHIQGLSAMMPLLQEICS
Chain of Estrogen-related receptor gamma (Homo sapiens) (P62508 whole entry, looked up, the tested form may be a part): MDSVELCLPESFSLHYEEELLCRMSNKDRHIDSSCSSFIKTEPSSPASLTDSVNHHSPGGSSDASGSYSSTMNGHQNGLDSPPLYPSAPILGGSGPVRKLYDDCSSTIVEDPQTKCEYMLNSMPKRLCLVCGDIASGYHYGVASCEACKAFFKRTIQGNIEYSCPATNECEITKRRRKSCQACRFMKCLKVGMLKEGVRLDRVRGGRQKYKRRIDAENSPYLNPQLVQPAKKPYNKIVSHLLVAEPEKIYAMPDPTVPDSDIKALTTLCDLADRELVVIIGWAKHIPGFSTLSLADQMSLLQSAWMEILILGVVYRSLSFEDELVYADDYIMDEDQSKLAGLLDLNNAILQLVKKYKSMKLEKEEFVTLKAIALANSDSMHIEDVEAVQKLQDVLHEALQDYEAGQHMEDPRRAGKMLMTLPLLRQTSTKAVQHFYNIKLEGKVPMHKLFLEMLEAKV

CCNc1nc(NC(C)C)nc(SC)n1
inactive: [1] | [2] | [4] | [5] | [6] | [7] | [8] | [9] | [10] | [11]
active: [3] 50 µM

ClC(Cl)=C(c1ccc(Cl)cc1)c1ccc(Cl)cc1
active: [3] 100 µM | [12] 12.2 µM and 4.03 µM and 3.46 µM | [13] 150 µM
inactive: [1] | [2] | [3] | [4] | [12] | [13] | [6] | [14] | [15] | [16] | [7] | [9] | [10] | [17] | [11]

Clc1ccc(C(c2ccccc2Cl)C(Cl)(Cl)Cl)cc1 (centres undefined)
inactive: [1] | [2] | [3] | [4] | [18] | [6] | [19] | [14] | [15] | [7] | [9] | [10] | [17] | [11]
active: [3] 3.58 µM and 26.9 µM and 15 µM

Cc1cc2c3c(c1)C(c1ccccc1)=N[C@@H](NC(=O)c1ccncc1)C(=O)N3CC2
active: [3] 5.69 µM | [13] 100 µM
inactive: [1] | [2] | [12] | [6] | [19] | [10] | [17] | [11]
